The results in this text go back to ChEMBL document CHEMBL4513216, “Probing the Open Global Health Chemical Diversity Library for Multistage-Active Starting Points for Next-Generation Antimalarials” (ACS Infect Dis, 2020).

Screen size: about 69,000 compounds; about 8,600 (12%) showed an effect of 50% or more. For the sample, strong results were picked, then their nearest neighbours and some compounds at random.

In this test the test system is Plasmodium berghei. Nature of the test: Screen against P. berghei liver stage (PbLuc), transformed with Luciferase, at 10uM. It counts as functional, HepG2. The settings on record: tested at 10 uM.
`Cc1ccc(C)c(Oc2cc(-n3nc(C)c(C#N)c3N)nc(C)n2)c1`: the INHIBITION was 55.6%. In the case of `COCc1ccc(C(=O)N2CCN(CC(C)O)CC2)cc1` (stereo not drawn), the INHIBITION is on record as -7.81%. For `CCCc1nnc(N2CCC(N3CCCCCC3)CC2)o1` the value was 23.3%. Consider `CC(C)Cc1cn(C2CCN(C(C)CC3CC3)CC2)nn1` (stereo not drawn), for which the INHIBITION is listed as -129%. The same measure for `CC1(C)CN(C(=O)c2cc(F)cc3[nH]cnc23)CCS1`: 10.2%; for `Cc1cc(C)cc(N(C)S(=O)(=O)c2cc(C(=O)O)cs2)c1`: 34.7%.

Regarding `CC(C)(C)C(=O)Nc1cnn(-c2ccccc2S(C)(=O)=O)c1`, the INHIBITION is recorded as -0.125%. Consider `Cc1nc(CN2C[C@@H]3CN(C(=O)NC(C)C)C[C@@H]3C2=O)cs1`, for which the INHIBITION is given as 11.3%. As for `Cc1c(CS(C)(=O)=O)cccc1NC(=O)CC1CCCC1`, the INHIBITION is -15.9%. Regarding `CCOc1ccccc1N1CCN(C(=O)NCc2cc[nH]n2)CC1`, the INHIBITION is 49.8%. For `CC(=O)N1CCC(Cc2cnc(-c3c(C)nn(C)c3C)cn2)CC1` the value was -26.2%. For `COc1ccc(C(=O)N2CCN(CCO)CC2)c(F)c1` the value was -61.4%; for `COc1cc(C(=O)NS(=O)(=O)c2cncc(Br)c2)cc(OC)c1C`, -4.68%.

Consider `Cc1cc(N(C)CCn2ccnc2C)n2nccc2n1`, for which the INHIBITION was found to be 48.1%.

As for `c1cnc2c(c1)cc([C@H]1CCCO1)n2CCN1CCCC1`, the INHIBITION amounted to 17.1%. On to `c1coc(CN2CCC3(CC2)COC(COCC2CCOCC2)C3)c1` (stereo not drawn), for which the INHIBITION is given as 6.27%. The same measure for `CCN1C[C@@H]2CN(C(=O)NCc3ccccc3)CCC[C@]2(C(=O)O)C1`: 31.4%; for `COc1cccc(CN2CCC3(CC2)CCN(C(=O)[C@@H]2CCCO2)C3)c1`: -47.9%; for `Cc1ccnc(NCC2(N(C)C)CCOCC2)n1`: -24%. Consider `O=C1NC2(CCN(c3ncccn3)CC2)CC1c1cccnc1` (stereo not drawn), for which the INHIBITION is on record as 17.1%. The same measure for `CCn1nccc1CN(C)C(=O)Cn1cc2c(n1)c(C)nn2CC`: 35%.

With `FC(F)(F)c1ccnc(N2CCCN(Cc3ccccn3)CC2)n1`, the INHIBITION is given as -1.7%.

Regarding `COc1ccc(S(=O)(=O)N2CCC(O)(CN(C)C)C2)cc1` (stereo not drawn), the INHIBITION was 38.2%.

Regarding `CN1CCC(c2nc3ccc(-c4ccccc4)cn3n2)CC1`, the INHIBITION worked out at -15.7%. On to `Cc1nn(C)c2nc(N(CCN(C)C)C3CCCC3)sc12`, for which the INHIBITION is on record as 53%. The same measure for `CC(C)Cc1cc(NC(=O)c2cccnc2)n(C)n1`: -10.6%. For `O=C(CN1CCN(CCO)CC1)NCc1ccc(Cl)s1` the value was 53.8%. For `COCC(=O)NCC[C@H]1CC(C)(C)Oc2ccc(OC)cc21` the value was 1.11%. Take `Cc1cc(C(=O)N2CCc3c(CN(C)C)nn(C)c3C2)[nH]n1`: the INHIBITION is reported as 13.7%.

Take `CC(C)Nc1ncnc2c1CCN(C(=O)N1CCOCC1)CC2`: the INHIBITION was determined as 75.4%. The same measure for `CC(c1ccncc1)N(CCN(C)C)C(=O)Nc1ccc(Cl)c(Cl)c1` (stereo not drawn): -32.1%. For the compound `CCCC(=O)N(C)C(c1cccc(F)c1)c1ccccn1` (stereo not drawn), the INHIBITION was 13.6%. On to `O=C(NCCNc1ncccn1)c1scnc1Cl`, for which the INHIBITION was 11.9%. For `O=C(c1ccncc1)N1CCC2(COc3ncccc3S(=O)(=O)N2)C1` (stereo not drawn), the INHIBITION is on record as 25.1%. As for `O=C(CSc1ccccc1)N1C[C@@H]2CC[C@H]1CN(Cc1ccncc1)C2`, the INHIBITION turned out to be 10.4%.

With `CC(C)N1CCN(c2ccc3ccc(C(=O)NC4CCCC4)cn23)CC1`, the INHIBITION is reported as -7.28%. The same measure for `CC(C)N1[C@H](Cn2cncn2)C[C@@H]2CN(c3ncccn3)CC[C@@H]21`: 20.1%. The same measure for `Cc1csc2c(N3CCC(Cn4cc(C(C)(C)O)nn4)CC3)ncnc12`: 79.3%; for `CC(C)(CNC1CCCN(Cc2ccccn2)C1)CN1CCOCC1` (stereo not drawn): 33%. For `Cc1cc(C(=O)N2CCCN(Cc3cnn(C(C)C)c3)CC2)no1` the value was 39.3%; for `CN(C)c1ncc2c(O)nc(C3CCNCC3)cc2n1`, -9.51%; for `O=C(NCc1ccco1)[C@@H]1CCO[C@@H]2CCN(c3ncccn3)C[C@@H]21`, 36.9%.

Consider `CC(C)c1noc(CCC(=O)NC(C)c2nnc3n2CCC3)n1` (stereo not drawn), for which the INHIBITION came to 20.6%. For `O=C(CCN1C(=O)CC2(CCCC2)C1=O)NCCc1nccs1` the value was 20%; for `O=S(=O)(C1CC1)N1Cc2nccn2CC(Cn2cncn2)C1` (stereo not drawn), 68.3%; for `CC(C)CC(CO)NS(=O)(=O)Cc1ccon1` (stereo not drawn), 23.8%. For `CCC(C)N1C(=O)c2ccc(C(=O)NCCc3c[nH]cn3)cc2C1=O` (stereo not drawn) the value was 53.2%; for `Cc1cc(N2CCC(C(=O)NC3CC3)CC2)nc(-c2ccncc2)n1`, -0.219%. With `Cc1nonc1CN(C)c1nc(-c2cccnc2)nc2c1CCNC2`, the INHIBITION was 81.1%.

As to `Cc1cccc(OCCNC(=O)CN2CCCC2Cn2cncn2)c1` (stereo not drawn), the INHIBITION is given as 12.7%.

As to `O=C1CNc2ncnc(Nc3cnn(Cc4ccccc4F)c3)c2N1`, the INHIBITION amounted to 33.5%. The same measure for `COCc1ccc(CNc2cnn(C(C)(C)C)c(=O)c2Cl)cc1`: 54.7%. On to `O=c1[nH]nc2c(S(=O)(=O)N3CCCCC3)cccn12`, for which the INHIBITION came out at 51%.
